Hits are enriched below; roughly 12% of the tested compounds scored in any of these assays.
BAZ2B inh – BAZ2B (human) inhibition. Q9UIF8. AlphaScreen BAZ2B-H3K14Ac peptide displacement. Potency, µM (series often up to 114 µM), hits mostly inhibitors. 360,000 tested, 4.4% active. AID 504333; further: nearly all actives have a fitted effect of over 60% in size
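AlphaScreen displacement of biotin-H3(5-23)K14Ac peptide (50 nM final) from BAZ2B (50 nM final) in PBS pH 7.4, 0.01% Tween-20; complex preformed 30 min RT, then compounds (top 110 uM) 30 min RT, beads 20 min dark.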
JMJD2A Tudor inh – JMJD2A Tudor domain (human) inhibition; AlphaScreen JMJD2A-Tudor / H3K4me3 peptide binding; Potency, µM (doses to about 114 µM), usual class: inhibitors; AID 504339; O75164; 390,000 tested, 4.4% active; further: nearly all actives have a fitted effect of over 50% in size
Sfp inh – Sfp phosphopantetheinyl transferase inhibition; Q9F4F7; 310,000 tested, 3.5% active; Potency, µM, hits mostly inhibitors; Biochemical Sfp PPTase activity, qHTS; AID 1490;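 further: the enzyme is Sfp with the accession as filed and its product quenches rhodamine fluorescence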
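Buffer: 50 mM Hepes-Na pH 7.6, 10 mM MgCl2, 0.01% Nonidet P-40, 0.01% BSA. Enzyme 15 nM, pre-exposed to compound 15 min; substrates then added and fluorescence change tracked over 30 min.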
G9a block – inhibitors of human histone lysine methyltransferase G9a; Potency, µM (doses to about 102 µM), usual class: inhibitors; Q96KQ7; 350,000 tested, 8.8% active; G9a H3K9 monomethylation, AlphaScreen, 2 h; further: nearly all actives have a fitted effect of over 75% in size
Target sequence (Q96KQ7 913-1193 limits assumed): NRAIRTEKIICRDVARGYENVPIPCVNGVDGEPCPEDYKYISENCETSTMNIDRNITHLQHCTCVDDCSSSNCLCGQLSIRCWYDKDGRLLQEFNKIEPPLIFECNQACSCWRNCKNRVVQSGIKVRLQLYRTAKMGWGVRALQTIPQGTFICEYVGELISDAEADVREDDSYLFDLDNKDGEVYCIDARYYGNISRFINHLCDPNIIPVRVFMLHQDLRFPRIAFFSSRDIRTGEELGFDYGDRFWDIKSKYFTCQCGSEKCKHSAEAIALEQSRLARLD
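Signal arises when biotinylated H3K9 peptide, once monomethylated, bridges streptavidin donor and antibody-captured acceptor beads. Enzyme at 20 nM was preincubated 15 min with test compounds; peptide 500 nM and SAM 20 uM then reacted for 2 h.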
HP1b binding inh – blocks HP1-beta chromodomain binding to methylated histone tails; P83916; AlphaScreen HP1-beta / biotin-H3K9me3 peptide binding; Potency, µM (titrated, usually from 114 µM), hits mostly inhibitors; 390,000 tested, 0.56% active; further: nearly all actives have a fitted effect of over 70% in size
Target sequence (P83916 whole entry, looked up): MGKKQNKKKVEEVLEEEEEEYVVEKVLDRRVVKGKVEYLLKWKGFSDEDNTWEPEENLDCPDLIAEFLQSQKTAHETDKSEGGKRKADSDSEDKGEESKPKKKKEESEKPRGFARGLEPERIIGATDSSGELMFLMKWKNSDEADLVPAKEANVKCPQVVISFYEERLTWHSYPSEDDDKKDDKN
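Compound inhibition of the preformed complex between 50 nM HP1-beta and 50 nM biotinylated H3K9me3 peptide was read by AlphaScreen. Buffer was PBS pH 7.4 with 0.01% Tween-20. Incubations ran 30 min at room temperature, with 10 ug/mL donor/acceptor beads.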
Hits are given with their value; . = inactive; ? = inconclusive; / = no result shown; [ ] = another dose, or the depositor's remark. The call rests on the fitted dose curve; in most records, active means well fitted curve in the direction sought with a large enough effect; inconclusive means small, poorly fitted or top-dose-only effect, or another doubt; inactive means no such curve, though single readings can be large; an effect the other way counts as inactive or inconclusive.

SMILES | BAZ2B inh | JMJD2A Tudor inh | Sfp inh | G9a block | HP1b binding inh
Cc1ccc(-n2c(SCC(=O)N3Cc4ccccc4CC3C(=O)O)nnc2-c2cccnc2)c(C)c1 (configuration not stated) | . | . | . | 45µM | .
CCc1ccc(N=C2NC(=O)/C(=C/c3cc(Br)c(OCC(=O)O)c(OC)c3)S2)cc1 | 50µM | 50µM | . | 50µM | ?
COc1cc(OC)cc(C(=O)Nc2cc(-c3nc4cc(Cl)ccc4o3)ccc2Cl)c1 | . | . | / | . | .
CC1(C)Cc2c(sc(NC(=O)/C=C/C(=O)O)c2C#N)CO1 | . | . | . | / | .
Cn1c(SCC(=O)NCCc2ccccc2)nnc1-c1ccco1 | . | 89µM | . | .[12.7 µM] | .
CCN1CCN(c2cc3c(nn2)Oc2ccccc2N3C)CC1 | . | . | . | 50µM | .
CC(NC(=O)c1ccc(Br)cc1)c1ccccc1 (configuration not stated) | . | . | . | . | .
CCOC(=O)c1cc(OC(=O)c2ccc(OC)c(OC)c2)n(-c2ccccc2)n1 | . | . | / | . | .
CCNC(=O)CSc1nnc(-c2ccccc2)n1-c1ccc(OCC)cc1 | ? | . | . | 50µM | .
O=S(=O)(c1ccccc1)N1CCC2(CCCN(Cc3nccs3)C2)CC1 | / | / | . | .[12.7 µM] | /
CCC(C)NC(=O)C1CCN(S(=O)(=O)c2ccc3nc4c(c(C(=O)O)c3c2)CCCCC4)CC1 (configuration not stated) | . | . | . | ? | .
Cc1ccc(-c2[nH][nH]c(=O)c(=O)c2N=Nc2ccccc2)cc1 | . | .[11.4 µM] | . | 44.7µM | ?
COc1ccc(C(=O)Oc2ccc(Br)cc2C(=S)N2CCOCC2)cc1 | . | . | . | 56.2µM | .
O=C(Nc1cccc(S(=O)(=O)NC2=NCCC2)c1)c1cc(=O)[nH]c2ccccc12 | . | . | / | . | .
Cc1ccc(S(=O)(=O)NNc2nc3ccccc3nc2C(F)(F)F)cc1 | 44.7µM | 35.5µM | 11.2µM | 1.41µM | .
Cc1ccc(-n2cccc2/C=C2\C(=N)N3N=C(C(C)C)SC3=NC2=O)cc1 | ? | ? | . | ? | .
Cc1ccc2nc3n(c2c1)CCCN3 | . | . | / | .[2.33 µM] | .
COc1ccc(N2CCN(C3CC(=O)N(C)C3=O)CC2)cc1 (configuration not stated) | . | . | . | ? | .
CCOc1cc(C(=O)NC(=S)Nn2cnnc2)cc(OCC)c1OCC | . | ? | . | 25.1µM | .
CCOCCCN1C(=O)C(O)=C(C(C)=O)C1c1cccs1 (configuration not stated) | / | 89.1µM | / | / | .
O=C(Nc1nnc(-c2ccncc2)o1)c1ccc(Br)s1 | 71µM | ? | . | . | .
COc1ccc(N2CCN(CCCNC(=O)Nc3ccccc3Cl)CC2)cc1 | 35µM | ? | / | ? | ?
CCCS(=O)(=O)N1CCCC(C(=O)NCCCOC)C1 (configuration not stated) | . | . | / | . | .
Cc1ccc(C)c(SCC(=O)Nc2oc(C)c3c(C)n[nH]c(=O)c23)c1 | . | . | / | 40µM | .
CCn1ccc2cc(S(=O)(=O)N3CCC(C(=O)NCc4ccc(F)cc4)CC3)ccc21 | . | . | / | . | .
SMILES | BAZ2B inh | JMJD2A Tudor inh | Sfp inh | G9a block | HP1b binding inh
O=C1c2ccccc2C(Nc2cccnc2)N1Cc1ccccc1 (configuration not stated) | ? | . | . | 25µM | .
CCCCC(=O)NC(=S)Nc1ccccc1N1CCCCC1 | . | . | . | . | .
CCOc1cc(/C=N/NC(=O)c2nnn(-c3nonc3N)c2C)ccc1OCc1cccc(F)c1 | . | . | . | . | .
O=Cc1ccccc1-c1cn(CCCOCc2ccccc2)nn1 | . | . | . | . | .
CC(C)C[C@@H](CNCC(=O)[C@H](CC(C)C)NC(=O)c1[nH]cnc1C(=O)N[C@@H](C)CN)NC(=O)c1nc[nH]c1C(=O)N[C@@H](CC(=O)O)C(=O)O | / | 50µM | / | / | .
O=C(NCc1ccc(Cl)cc1)c1ccc2c(c1)NC(=O)C(CS(=O)(=O)Cc1ccc(F)cc1Cl)N2 (configuration not stated) | . | ? | / | 16µM | .
CN(C)c1ccc(N=Cc2nc(-c3ccccc3)oc2OC(=O)c2cccc(Br)c2)cc1 | 35µM | ? | . | 32µM | .
CCc1ccc2c(CN(CC)Cc3nc4ccccc4c(=O)[nH]3)cc(=O)oc2c1 | . | .[11.4 µM] | . | 3.5µM | .
Cc1ccccc1OCC(=O)Nc1cc(S(=O)(=O)N2CCOCC2)ccc1N1CCCC1 | ? | . | / | .[12.7 µM] | .
CC(=O)Nc1ccc(S(=O)(=O)Nc2nc3ccccc3s2)cc1 | . | . | . | .[12.7 µM] | .
CCOC(=O)CCP(=O)(O)C(O)c1ccccc1 (configuration not stated) | . | 50.1µM | . | . | .
Cc1ccc(C)c(S(=O)(=O)Nc2ccc(-n3cnnn3)cc2)c1 | / | . | / | / | .
COc1ccccc1C(=O)NCCC(=O)NC1CCCCCC1 | / | . | / | / | .
O=S(=O)(Nc1cccc2cccnc12)c1ccc(Br)cc1 | / | . | . | / | /
CC(C)C[C@H](N)c1nnc(S(=O)(=O)Cc2cccc(F)c2)o1 | ? | . | 18µM | ? | .
O=C1c2ccccc2C2=Nc3ccccc3SC(c3ccc(Cl)cc3)C12 (configuration not stated) | 10µM | ? | . | 11µM | ?
COc1cc(C#Cc2c(-c3cncn3C)n(C)c3ccc(-c4ccc(CN5CCOCC5)cc4)cc23)cc(OC)c1 | / | 8.9µM | / | / | .
COc1cccc2sc(NNC(=O)C3=COCCO3)nc12 | . | . | . | 13µM | .
Cc1ccc(S(=O)(=O)N2CCN(Cc3noc(CCC(=O)N4CCCCC4)n3)CC2)c(C)c1 | . | . | / | ? | .
CC(=O)c1ccc(OCC(O)CN(C)Cc2cccs2)cc1 (configuration not stated) | 50µM | 7.9µM | 56µM | 3.5µM | ?
N#Cc1ccc(-c2csc(NNC(=O)c3ccc(Br)cc3)n2)cc1 | . | . | . | / | .
COc1cccc(CNC(=O)Cn2c(SCC(=O)Nc3ccc(F)cc3)nc3ccccc32)c1 | . | . | / | . | .
O=C(NCc1n[nH]c(=S)n1-c1cccc(C(F)(F)F)c1)c1ccc(S(=O)(=O)N2CCCC2)cc1 | . | . | . | 13µM | .
Cn1c(=O)[nH]c(=O)c2c1nc(NCCN)n2CCOc1ccccc1 | . | . | . | .[0.501 µM] | .
COc1cccc(OC)c1OCC(O)CN1CCN(c2ccccc2)CC1 (configuration not stated) | . | . | . | ? | .
SMILES | BAZ2B inh | JMJD2A Tudor inh | Sfp inh | G9a block | HP1b binding inh
O=S(=O)(c1ccc(Br)cc1)N1CCN(S(=O)(=O)c2ccc3c(c2)OCCO3)CC1 | / | . | / | / | /
CCN1CCN(CC(=O)c2c[nH]c3ccc(C)cc23)CC1 | . | ? | . | . | .
CCOc1ccc(-n2c(SCC(=O)N3CCOCC3)nc3c([nH]c4ccccc43)c2=O)cc1 | . | . | / | . | .
Cc1ccc(-c2c3c(=O)n(C)c(=O)n(C)c3cn2Cc2cccnc2)cc1 | . | . | . | 7.94µM | .
CCOc1ccc(C(=O)COC(=O)C2CCN(c3ccc(C(F)(F)F)cn3)CC2)cc1 | . | . | / | . | .
CCN(CC)CCNC(=O)C1CCN(S(=O)(=O)c2c(C)noc2/C=C/c2ccccc2F)CC1 | . | . | . | .[0.501 µM] | .

Screening data (PubChem BioAssay)
